These results are taken from publication PMC7862700, “An all-to-all approach to the identification of sequence-specific readers for epigenetic DNA modifications on cytosine”.

Common to all, as to assay: DAPPL (digital affinity profiling via proximity ligation, sequencing); 10 mM Tris-HCl pH 7.5, 50 mM NaCl, 1 mM DTT, 4% glycerol, room temperature, 30 min; GST-TFs on glutathione beads, 16-mer random dsDNA library, 0.1% formaldehyde crosslink after washing; high values mean tight binding
Assay [1] concerns the target T1, FLI1 (Homo sapiens, UniProt Q01543 1-452).
T1 sequence: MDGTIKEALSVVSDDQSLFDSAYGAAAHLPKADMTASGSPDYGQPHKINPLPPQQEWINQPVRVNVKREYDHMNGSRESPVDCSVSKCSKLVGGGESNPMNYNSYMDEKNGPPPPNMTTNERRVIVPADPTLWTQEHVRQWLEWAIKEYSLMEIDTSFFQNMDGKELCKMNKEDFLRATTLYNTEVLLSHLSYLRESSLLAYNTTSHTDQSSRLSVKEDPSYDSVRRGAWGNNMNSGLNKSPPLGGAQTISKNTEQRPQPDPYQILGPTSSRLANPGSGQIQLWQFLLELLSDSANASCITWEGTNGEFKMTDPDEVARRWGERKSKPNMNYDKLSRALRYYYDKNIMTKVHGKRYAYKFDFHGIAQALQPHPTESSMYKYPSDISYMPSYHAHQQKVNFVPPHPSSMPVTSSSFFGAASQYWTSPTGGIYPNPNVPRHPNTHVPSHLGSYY
Conditions: protein: recombinant; tags: N-terminal GST; dsDNA, one strand shown. In outline:
(§1)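 Sequencing on an Illumina NextSeq500 followed washing, crosslinking with 0.1% formaldehyde, proximity ligation (BsaI/T4 ligase, 1 h, 37 °C) and PCR amplification of pools that had been incubated for 30 min at room temperature with 200 nmole of a random double-stranded 16-mer DNA library in Tris/NaCl/DTT/glycerol buffer. Each pool held DNA-barcoded human transcription factors, expressed in yeast as GST fusions and captured on glutathione beads, plus a tag-only sample. Binding signal is a hexamer's read frequency for a factor divided by its frequency in the tag-only sample.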

In assay [2] the target is T2, ELK1 (Homo sapiens, UniProt P19419 1-428).
T2 sequence: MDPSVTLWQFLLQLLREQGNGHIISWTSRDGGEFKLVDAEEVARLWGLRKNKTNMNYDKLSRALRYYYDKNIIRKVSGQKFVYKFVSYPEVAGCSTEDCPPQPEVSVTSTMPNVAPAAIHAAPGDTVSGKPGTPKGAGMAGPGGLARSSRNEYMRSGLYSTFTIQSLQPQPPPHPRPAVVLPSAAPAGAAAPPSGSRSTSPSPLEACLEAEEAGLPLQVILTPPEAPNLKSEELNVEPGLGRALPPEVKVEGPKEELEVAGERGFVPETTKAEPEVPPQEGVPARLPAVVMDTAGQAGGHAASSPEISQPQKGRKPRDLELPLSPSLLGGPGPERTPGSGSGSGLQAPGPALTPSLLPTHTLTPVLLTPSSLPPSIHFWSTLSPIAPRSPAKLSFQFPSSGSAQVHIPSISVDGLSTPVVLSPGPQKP
The settings on record: protein: recombinant; tags: N-terminal GST; dsDNA, one strand shown. In outline: as §1

For assay [3], the target named is T3, GABPA (Homo sapiens, UniProt Q06546 1-454).
T3 sequence: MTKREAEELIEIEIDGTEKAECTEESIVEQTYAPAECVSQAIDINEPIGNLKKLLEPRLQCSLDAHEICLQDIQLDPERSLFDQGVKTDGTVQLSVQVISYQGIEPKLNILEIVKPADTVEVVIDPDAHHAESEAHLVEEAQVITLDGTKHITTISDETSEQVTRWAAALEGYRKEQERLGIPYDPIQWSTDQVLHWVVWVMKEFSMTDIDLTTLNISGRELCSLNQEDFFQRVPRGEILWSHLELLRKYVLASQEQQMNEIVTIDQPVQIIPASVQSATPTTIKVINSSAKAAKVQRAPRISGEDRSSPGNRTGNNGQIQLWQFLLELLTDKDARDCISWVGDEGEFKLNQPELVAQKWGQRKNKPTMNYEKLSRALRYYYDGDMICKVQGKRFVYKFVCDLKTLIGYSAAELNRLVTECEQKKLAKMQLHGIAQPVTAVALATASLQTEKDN
Conditions: protein: recombinant; tags: N-terminal GST; dsDNA, one strand shown. In outline: as §1

The target in assay [4] is T4, ERG (Homo sapiens, UniProt P11308 1-479).
T4 sequence: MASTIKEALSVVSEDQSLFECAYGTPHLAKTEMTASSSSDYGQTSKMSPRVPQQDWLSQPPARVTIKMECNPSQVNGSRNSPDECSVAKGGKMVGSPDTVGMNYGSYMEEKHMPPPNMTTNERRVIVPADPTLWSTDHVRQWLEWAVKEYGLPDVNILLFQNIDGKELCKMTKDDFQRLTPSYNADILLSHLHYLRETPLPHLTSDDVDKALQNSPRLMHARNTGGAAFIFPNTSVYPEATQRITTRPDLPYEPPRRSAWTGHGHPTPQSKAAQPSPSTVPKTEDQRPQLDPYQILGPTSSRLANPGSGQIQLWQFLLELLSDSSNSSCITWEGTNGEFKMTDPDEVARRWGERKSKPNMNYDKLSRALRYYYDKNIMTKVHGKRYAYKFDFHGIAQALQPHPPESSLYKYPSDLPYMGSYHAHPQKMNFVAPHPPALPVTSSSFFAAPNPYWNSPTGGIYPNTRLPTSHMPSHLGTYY
Conditions: protein: recombinant; tags: N-terminal GST; dsDNA, one strand shown. In outline:
as §1

Assay [5] addresses ELF1 (Homo sapiens, UniProt P32519 1-619). Conditions: protein: recombinant; tags: N-terminal GST; dsDNA, one strand shown. In outline:
as §1

For assay [6], the target named is T5, EHF (Homo sapiens, UniProt Q9NZC4 1-300).
T5 sequence: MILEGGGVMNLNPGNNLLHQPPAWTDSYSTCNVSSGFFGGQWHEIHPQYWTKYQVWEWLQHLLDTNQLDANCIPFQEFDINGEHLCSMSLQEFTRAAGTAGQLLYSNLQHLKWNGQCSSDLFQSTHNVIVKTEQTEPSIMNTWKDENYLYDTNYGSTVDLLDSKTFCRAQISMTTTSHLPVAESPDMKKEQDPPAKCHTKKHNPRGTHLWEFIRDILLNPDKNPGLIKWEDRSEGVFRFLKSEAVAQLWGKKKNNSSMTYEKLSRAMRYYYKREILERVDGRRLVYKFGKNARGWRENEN
The settings on record: protein: recombinant; tags: N-terminal GST; dsDNA, one strand shown. In outline: as §1

The target in assay [7] is SPI1 (Homo sapiens, UniProt P17947 1-270). The settings on record: protein: recombinant; tags: N-terminal GST; dsDNA, one strand shown. In outline:
as §1

Assay [8] concerns the target SPIB (Homo sapiens, UniProt Q01892 1-262). Conditions: protein: recombinant; tags: N-terminal GST; dsDNA, one strand shown. Put shortly:
as §1

The target of assay [9] is T6, ELK3 (Homo sapiens, UniProt P41970 1-407).
T6 sequence: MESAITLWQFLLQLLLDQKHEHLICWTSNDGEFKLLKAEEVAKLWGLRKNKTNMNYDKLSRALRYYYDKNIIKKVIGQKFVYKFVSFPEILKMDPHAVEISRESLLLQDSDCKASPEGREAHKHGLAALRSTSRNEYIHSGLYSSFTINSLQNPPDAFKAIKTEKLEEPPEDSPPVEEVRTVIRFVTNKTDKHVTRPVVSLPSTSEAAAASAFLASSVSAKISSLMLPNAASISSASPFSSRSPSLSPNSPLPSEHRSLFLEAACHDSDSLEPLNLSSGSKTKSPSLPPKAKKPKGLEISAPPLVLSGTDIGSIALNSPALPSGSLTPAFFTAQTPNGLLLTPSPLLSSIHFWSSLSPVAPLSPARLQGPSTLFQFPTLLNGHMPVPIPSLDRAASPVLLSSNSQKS
The settings on record: protein: recombinant; tags: N-terminal GST; dsDNA, one strand shown. In outline:
as §1

For assay [10], the target named is T7, FEV (Homo sapiens, UniProt Q99581 1-238).
T7 sequence: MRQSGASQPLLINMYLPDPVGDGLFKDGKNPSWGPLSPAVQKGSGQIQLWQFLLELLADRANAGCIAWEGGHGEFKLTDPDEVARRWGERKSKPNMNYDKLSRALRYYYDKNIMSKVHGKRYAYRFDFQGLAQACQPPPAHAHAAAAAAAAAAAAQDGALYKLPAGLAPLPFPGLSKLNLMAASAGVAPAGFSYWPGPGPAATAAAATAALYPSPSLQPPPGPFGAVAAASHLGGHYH
Conditions: protein: recombinant; tags: N-terminal GST; dsDNA, one strand shown. In outline:
as §1

The target of assay [11] is ETV5 (Homo sapiens, UniProt P41161 1-510). Conditions: protein: recombinant; tags: N-terminal GST; dsDNA, one strand shown. In outline: as §1
Chain of ETV5 (P41161 whole entry): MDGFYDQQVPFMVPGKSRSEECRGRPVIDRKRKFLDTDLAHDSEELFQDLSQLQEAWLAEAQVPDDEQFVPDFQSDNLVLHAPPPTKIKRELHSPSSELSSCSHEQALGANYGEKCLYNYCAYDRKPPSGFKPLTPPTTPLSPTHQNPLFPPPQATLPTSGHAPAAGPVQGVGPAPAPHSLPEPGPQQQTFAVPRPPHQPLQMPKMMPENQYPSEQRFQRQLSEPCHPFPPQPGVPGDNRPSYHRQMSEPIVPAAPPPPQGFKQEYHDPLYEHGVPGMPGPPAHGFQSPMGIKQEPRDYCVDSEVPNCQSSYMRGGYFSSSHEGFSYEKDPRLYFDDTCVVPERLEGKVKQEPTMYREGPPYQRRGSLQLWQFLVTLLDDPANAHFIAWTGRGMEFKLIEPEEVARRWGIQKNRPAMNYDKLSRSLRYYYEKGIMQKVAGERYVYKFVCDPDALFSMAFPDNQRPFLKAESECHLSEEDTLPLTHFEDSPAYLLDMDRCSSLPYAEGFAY
The target in assay [12] is HSF1 (Homo sapiens, UniProt Q00613 1-529). Conditions: protein: recombinant; tags: N-terminal GST; chain copies: 3; dsDNA, one strand shown. Put shortly:
as §1

Assay [13] has as its target T8, SPIC (Homo sapiens, UniProt Q8N5J4 1-248).
T8 sequence: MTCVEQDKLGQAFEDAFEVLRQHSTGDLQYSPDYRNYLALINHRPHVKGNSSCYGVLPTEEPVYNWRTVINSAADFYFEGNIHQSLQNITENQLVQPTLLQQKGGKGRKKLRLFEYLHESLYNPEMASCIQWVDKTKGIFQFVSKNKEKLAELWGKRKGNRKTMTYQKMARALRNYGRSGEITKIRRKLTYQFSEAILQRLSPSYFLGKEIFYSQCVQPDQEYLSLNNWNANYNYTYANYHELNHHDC
Conditions: protein: recombinant; tags: N-terminal GST; dsDNA, one strand shown. Put shortly: as §1

Assay [14] deals with ELF4 (Homo sapiens, UniProt Q99607 1-663). The settings on record: protein: recombinant; tags: N-terminal GST; dsDNA, one strand shown. In outline: as §1
Chain of ELF4 (Q99607 whole entry): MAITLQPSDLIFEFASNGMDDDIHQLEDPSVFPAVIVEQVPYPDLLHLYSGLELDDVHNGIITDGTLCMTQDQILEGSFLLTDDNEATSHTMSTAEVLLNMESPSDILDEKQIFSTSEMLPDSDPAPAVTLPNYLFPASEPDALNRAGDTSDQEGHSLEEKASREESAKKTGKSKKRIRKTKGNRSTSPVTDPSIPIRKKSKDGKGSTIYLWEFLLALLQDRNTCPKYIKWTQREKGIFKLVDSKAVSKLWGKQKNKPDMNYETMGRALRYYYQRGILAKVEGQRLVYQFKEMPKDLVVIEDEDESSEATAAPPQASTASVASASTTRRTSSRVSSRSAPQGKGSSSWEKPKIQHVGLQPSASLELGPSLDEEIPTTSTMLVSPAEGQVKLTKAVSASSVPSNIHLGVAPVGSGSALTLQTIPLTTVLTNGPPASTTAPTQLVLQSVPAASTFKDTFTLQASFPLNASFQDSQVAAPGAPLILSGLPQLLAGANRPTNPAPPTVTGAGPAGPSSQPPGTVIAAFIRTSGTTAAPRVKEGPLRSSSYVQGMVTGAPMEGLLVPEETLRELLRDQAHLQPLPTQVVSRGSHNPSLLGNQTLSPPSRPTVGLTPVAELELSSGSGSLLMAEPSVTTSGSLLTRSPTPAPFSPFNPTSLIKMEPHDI
Assay [15] deals with T9, ELK4 (Homo sapiens, UniProt P28324-2 1-405).
T9 sequence: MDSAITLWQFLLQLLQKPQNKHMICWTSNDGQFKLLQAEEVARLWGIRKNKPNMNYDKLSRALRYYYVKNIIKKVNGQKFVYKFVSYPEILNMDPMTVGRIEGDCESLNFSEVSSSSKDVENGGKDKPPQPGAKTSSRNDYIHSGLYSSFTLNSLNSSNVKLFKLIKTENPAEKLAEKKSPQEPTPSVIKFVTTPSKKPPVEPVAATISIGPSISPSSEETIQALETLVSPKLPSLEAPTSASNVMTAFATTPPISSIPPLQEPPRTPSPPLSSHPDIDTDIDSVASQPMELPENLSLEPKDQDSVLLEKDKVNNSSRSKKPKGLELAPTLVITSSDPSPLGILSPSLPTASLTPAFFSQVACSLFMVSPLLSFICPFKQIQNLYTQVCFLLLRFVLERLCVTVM
The settings on record: protein: recombinant; tags: N-terminal GST; dsDNA, one strand shown. In outline:
as §1

Assay [16] has as its target T10, ETV2 (Homo sapiens, UniProt O00321 1-342).
T10 sequence: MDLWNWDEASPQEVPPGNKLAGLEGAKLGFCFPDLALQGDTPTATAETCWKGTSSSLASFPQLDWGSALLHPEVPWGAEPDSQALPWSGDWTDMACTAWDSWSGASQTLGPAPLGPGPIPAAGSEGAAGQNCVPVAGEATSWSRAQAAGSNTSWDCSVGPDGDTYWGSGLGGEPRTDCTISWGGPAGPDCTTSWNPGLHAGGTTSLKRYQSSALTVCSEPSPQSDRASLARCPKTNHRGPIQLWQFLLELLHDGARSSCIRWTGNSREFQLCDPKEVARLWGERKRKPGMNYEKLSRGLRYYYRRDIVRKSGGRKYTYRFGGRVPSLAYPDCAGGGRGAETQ
The settings on record: protein: recombinant; tags: N-terminal GST; dsDNA, one strand shown. In outline:
as §1

In assay [17] the target is T11, ELF3 (Homo sapiens, UniProt P78545 1-371).
T11 sequence: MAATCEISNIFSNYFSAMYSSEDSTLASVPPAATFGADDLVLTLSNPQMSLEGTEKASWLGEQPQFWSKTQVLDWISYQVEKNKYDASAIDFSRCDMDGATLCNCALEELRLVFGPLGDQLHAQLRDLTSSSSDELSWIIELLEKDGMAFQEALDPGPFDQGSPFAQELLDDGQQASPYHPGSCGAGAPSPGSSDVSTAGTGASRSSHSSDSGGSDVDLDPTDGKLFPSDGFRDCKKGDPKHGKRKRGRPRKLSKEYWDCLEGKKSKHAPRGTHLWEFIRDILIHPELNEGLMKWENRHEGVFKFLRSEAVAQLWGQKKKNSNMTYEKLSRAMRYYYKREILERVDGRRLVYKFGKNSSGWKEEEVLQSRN
The settings on record: protein: recombinant; tags: N-terminal GST; dsDNA, one strand shown. Put shortly: as §1

In assay [18] the target is ETV1 (Homo sapiens, UniProt P50549 1-477). The settings on record: protein: recombinant; tags: N-terminal GST; dsDNA, one strand shown. Put shortly: as §1
Chain of ETV1 (P50549 whole entry): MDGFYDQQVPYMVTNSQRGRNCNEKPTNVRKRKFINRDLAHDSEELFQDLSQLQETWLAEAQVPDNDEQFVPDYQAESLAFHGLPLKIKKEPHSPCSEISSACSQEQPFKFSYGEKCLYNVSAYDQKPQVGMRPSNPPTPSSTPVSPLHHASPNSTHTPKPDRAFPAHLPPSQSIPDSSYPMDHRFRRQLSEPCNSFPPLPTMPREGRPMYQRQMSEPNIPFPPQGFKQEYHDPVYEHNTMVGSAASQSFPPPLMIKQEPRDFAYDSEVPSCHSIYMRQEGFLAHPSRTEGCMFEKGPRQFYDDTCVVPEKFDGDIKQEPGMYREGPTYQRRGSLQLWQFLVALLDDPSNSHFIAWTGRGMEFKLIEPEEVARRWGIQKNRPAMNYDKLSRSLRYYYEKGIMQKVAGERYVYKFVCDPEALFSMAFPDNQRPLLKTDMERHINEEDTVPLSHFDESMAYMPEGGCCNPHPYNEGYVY

Chain of SPIB (Q01892 whole entry): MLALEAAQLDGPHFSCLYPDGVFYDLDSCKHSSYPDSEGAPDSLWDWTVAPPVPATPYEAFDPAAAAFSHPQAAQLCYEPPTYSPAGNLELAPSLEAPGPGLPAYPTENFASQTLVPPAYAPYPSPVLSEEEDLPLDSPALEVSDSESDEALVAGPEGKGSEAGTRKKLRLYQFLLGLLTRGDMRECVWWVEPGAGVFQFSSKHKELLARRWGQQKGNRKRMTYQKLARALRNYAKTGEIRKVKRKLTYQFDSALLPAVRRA
Chain of HSF1 (Q00613 whole entry): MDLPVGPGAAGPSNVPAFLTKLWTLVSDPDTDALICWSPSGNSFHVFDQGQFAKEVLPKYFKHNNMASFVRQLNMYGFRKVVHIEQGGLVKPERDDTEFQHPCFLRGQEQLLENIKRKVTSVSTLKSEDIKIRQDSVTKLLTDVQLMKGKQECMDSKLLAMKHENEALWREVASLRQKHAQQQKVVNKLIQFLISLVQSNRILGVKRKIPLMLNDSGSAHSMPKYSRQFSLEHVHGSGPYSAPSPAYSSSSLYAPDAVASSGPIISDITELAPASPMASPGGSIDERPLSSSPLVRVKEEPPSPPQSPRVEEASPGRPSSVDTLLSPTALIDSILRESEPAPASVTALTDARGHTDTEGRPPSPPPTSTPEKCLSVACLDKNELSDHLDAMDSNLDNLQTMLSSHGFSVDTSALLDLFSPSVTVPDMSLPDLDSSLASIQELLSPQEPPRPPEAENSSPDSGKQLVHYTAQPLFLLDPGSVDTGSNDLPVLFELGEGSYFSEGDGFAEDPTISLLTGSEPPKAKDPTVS
Chain of ELF1 (P32519 whole entry): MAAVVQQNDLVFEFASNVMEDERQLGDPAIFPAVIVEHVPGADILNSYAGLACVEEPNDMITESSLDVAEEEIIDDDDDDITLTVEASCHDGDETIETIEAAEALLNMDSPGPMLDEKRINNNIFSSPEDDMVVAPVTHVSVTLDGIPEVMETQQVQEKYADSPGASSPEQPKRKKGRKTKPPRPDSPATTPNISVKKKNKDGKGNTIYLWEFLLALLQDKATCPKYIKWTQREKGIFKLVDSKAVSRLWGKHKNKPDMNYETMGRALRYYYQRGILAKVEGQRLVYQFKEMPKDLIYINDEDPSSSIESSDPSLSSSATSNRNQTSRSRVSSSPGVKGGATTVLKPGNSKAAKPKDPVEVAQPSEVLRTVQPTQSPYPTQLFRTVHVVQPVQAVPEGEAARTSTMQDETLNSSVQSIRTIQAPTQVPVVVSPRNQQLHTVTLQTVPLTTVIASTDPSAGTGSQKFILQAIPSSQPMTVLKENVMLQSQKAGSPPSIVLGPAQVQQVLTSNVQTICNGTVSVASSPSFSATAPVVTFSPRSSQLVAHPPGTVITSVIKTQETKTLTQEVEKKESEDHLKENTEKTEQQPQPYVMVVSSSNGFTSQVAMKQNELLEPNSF

Regarding ACCATC, the binding signal in assay [1] is 1.18 fold enrichment (6-mer frequency, TF over GST control); in assay [2], 1.14 fold enrichment (6-mer frequency, TF over GST control); in assay [3], 1.19 fold enrichment (6-mer frequency, TF over GST control); in [4] it was 1.1 fold enrichment (6-mer frequency, TF over GST control); in [5], 1.21 fold enrichment (6-mer frequency, TF over GST control); in assay [6], 1.12 fold enrichment (6-mer frequency, TF over GST control). Further, the binding signal is 1.15 fold enrichment (6-mer frequency, TF over GST control) in assay [7]; 1.07 fold enrichment (6-mer frequency, TF over GST control) in [8]; 1.24 fold enrichment (6-mer frequency, TF over GST control) in assay [9]; 1.13 fold enrichment (6-mer frequency, TF over GST control) in [10]; 1.11 fold enrichment (6-mer frequency, TF over GST control) in assay [11]; 1.14 fold enrichment (6-mer frequency, TF over GST control) in assay [12]. Moreover, the binding signal is 1.02 fold enrichment (6-mer frequency, TF over GST control) in assay [13]; 1.12 fold enrichment (6-mer frequency, TF over GST control) in assay [14]; 1.13 fold enrichment (6-mer frequency, TF over GST control) in [15]; 1.06 fold enrichment (6-mer frequency, TF over GST control) in [16]; 1.19 fold enrichment (6-mer frequency, TF over GST control) in [17]; 1.03 fold enrichment (6-mer frequency, TF over GST control) in [18].
